AmpC inh detg: inhibitors of E. coli AmpC beta-lactamase with detergent; AID 485294; hit rate 0.041% among 370,000; AmpC hydrolysis of nitrocefin, absorbance 480 nm, 0.01% Triton; Potency, µM (highest dose often 114 µM), for inactives: top-dose activity change, negative = inhibition, actives largely listed as inhibitors;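 also: 0% = no-compound wells and -100% = no-enzyme wells; nearly all actives have a fitted effect of over 25% in size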
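20 mM phosphate pH 7.0 + 0.01% (detergent screen) or 0.0001% Triton X-100; 5.3 nM AmpC reagent; cpd preinc 15 min RT; nitrocefin (800 uM stock) to start; A480 q20 s × 4 min; Activity was normalised to no-enzyme and no-compound control wells.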
AmpC no deterg: blocks E. coli AmpC beta-lactamase in detergent-free assay | AmpC nitrocefin hydrolysis, absorbance 480 nm, 0.0001% Triton | AID 485341 | Potency, µM (top dose mostly 57.1 µM), without a hit: at the top dose activity change, negative = inhibition, most hits filed as inhibitors | P00811 | hit rate 0.52% among 330,000;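 also: plate controls were no compound for no effect and no enzyme for full effect; nearly all actives have a fitted effect of over 20% in size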
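AmpC (5.3 nM in the dispensed reagent) in 20 mM phosphate pH 7.0 with 0.01% (detergent screen) or 0.0001% Triton X-100 was preincubated with compounds for 15 min at room temperature. Nitrocefin was then added from an 800 uM solution, and hydrolysis was followed at 480 nm.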
FBPA Giardia inh: Giardia lamblia aldolase inhibition | A8B2U2 | purified Giardia FBPA | Potency, µM (series often up to 59.6 µM), for the others: at the top dose activity, negative = inhibition, most hits filed as inhibitors | hit rate 0.71% among 290,000 | AID 2451; also: nearly all actives have a fitted effect of over 55% in size
Target sequence (A8B2U2 whole entry, looked up): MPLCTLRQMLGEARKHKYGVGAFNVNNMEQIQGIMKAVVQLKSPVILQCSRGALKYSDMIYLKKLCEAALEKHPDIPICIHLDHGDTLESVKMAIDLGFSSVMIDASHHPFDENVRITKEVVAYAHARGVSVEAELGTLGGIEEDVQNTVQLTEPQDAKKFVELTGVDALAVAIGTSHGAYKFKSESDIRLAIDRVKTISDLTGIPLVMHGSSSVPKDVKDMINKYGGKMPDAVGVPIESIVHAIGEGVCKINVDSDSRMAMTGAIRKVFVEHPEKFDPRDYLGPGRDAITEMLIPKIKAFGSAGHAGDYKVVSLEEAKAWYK
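40 nM FBPA preincubated 10 min at RT with compound (up to 57.5 uM final), then substrate plus GAPDH/TPI/NAD/arsenate coupling and diaphorase/resazurin added. Fluorescence read after 20 min at RT, 525/598 nm.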
RE007 growth inh: less growth of the S. pombe RE007 Vpr strain; Potency, µM (top dose mostly 92.2 µM), for inactives: top-dose activity change, negative = less growth, hits mostly inhibitors; AID 651644; S. pombe RE007 Vpr strain, BacTiter-Glo ATP luminescence, 24 h; hit rate 0.21% among 360,000; active = well fitted falling curve with a large enough effect; inconclusive = small, poorly fitted or top-dose-only effect; inactive = no such curve, though single readings can be large or run the other way; also: nearly all actives have a fitted effect of over 50% in size
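Fission yeast strain RE007, carrying one chromosomally integrated HIV-1 vpr copy, was seeded at OD 0.01 in PMG+AL medium with 23 nL pinned compound. After 24 h at 30 °C and 99% humidity, viability was read by BacTiter-Glo luminescence.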
Sm TGR block: inhibitors of Schistosoma mansoni thioredoxin glutathione reductase. Q962Y6. purified TGR, DTNB reduction, TNB absorbance 405 nm. Potency, µM (top dose mostly 114 µM), for the others: at the top dose activity change, negative = inhibition, actives largely listed as inhibitors. hit rate 3% among 360,000. AID 485364; also: nearly all actives have a fitted effect of over 60% in size
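TGR 20 nM + NADPH 100 uM (dispensed conc.), cpd preinc 15 min RT; start with NADPH (500 uM addition) then DTNB (15 mM addition). Kinetic TNB absorbance, 405 nm filter. Four-parameter Hill fit across titration.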
Starred values were filed as active, the others as inactive; ? = inconclusive; . = no result shown; ! = a repeat was not active; [ ] = another dose, or the depositor's remark. Rows were chosen to be rich in hits. Some 3.4% of all compounds tested hit in one or more screens of this group. Unless noted, calls follow the shape of the dose curve; as a rule, active = well fitted curve in the direction sought with a large enough effect; inconclusive = small, poorly fitted or top-dose-only effect, or another doubt; inactive = no such curve, though single readings can be large; an effect the other way counts as inactive or inconclusive. Unless noted, % is scaled to controls: 0 for no effect and ±100 for the full control effect; potency is read from the fitted curve at half-maximal effect.

SMILES	AmpC inh detg	AmpC no deterg	FBPA Giardia inh	RE007 growth inh	Sm TGR block
Cc1ccc(O)c(N)c1	2.7%	-28.8%	.	-26.0%	?
N#CCC(=O)Nc1ccc(C(=O)NCc2cccc(Cl)c2)cc1	-10.6%	17.8µM*	0.7%	3.4%	3.1%
CSc1cccc(NC(=S)N2CCC(c3ccccc3)C2)c1 (stereo not given)	-7.1%	-31.9%	2.3%	-1.5%	2.6%
COc1ccc2[nH]cc(C(=O)CCl)c2c1	-14.0%	-48.9%	-3.1%	20.6%	2.82µM*
COc1ccccc1-c1nnc(SCC(=O)NC2CC2)n1C	5.8%	-19.5%	.	-16.2%	0.8%
NC(=O)Cn1c(=O)n(Cc2ccco2)c(=O)c2c3c(sc21)CCCCC3	2.7%	-6.9%	-9.3%	4.9%	7.08µM*
Cc1cccc(-n2nc3c(c2NC(=O)c2ccco2)CSC3)c1C	2.4%	-22.2%	-1.9%	-2.9%	44.7µM*
O=C(Cn1cc([N+](=O)[O-])cn1)NCc1ccco1	-3.4%	-42.1%	-2.4%	-1.9%	?
CCC(C)NC(=O)CN1C(=O)c2cccc3cccc1c23 (stereo not given)	-6.1%	-2.0%	11.1%	1.0%	4.7%
CCC(C)c1ccc(NC(=S)Nc2ccc(OC)c(OC)c2)cc1 (stereo not given)	-4.0%	-38.2%	-2.9%	12.8%	-11.3%
CN(C)C1(CNC(=O)C2CCN(S(=O)(=O)c3cc(Cl)ccc3Cl)CC2)CCCCC1	-5.6%	5.6%	.	2.7%	25.1µM*
c1ccc2c(Nc3nnc(-c4ccncc4)s3)cccc2c1	-3.3%	10µM*	-5.7%	-4.1%	0.8%
CCOC(=O)CNC(=O)N1CCc2ccc(NC(=O)c3ccccc3OC)cc2C1	5.2%	16.2%	5.7%	4.3%	3.5%
CC(C)OC(=O)c1ccc(NC(=O)c2cccc(-n3cnnn3)c2)cc1	2.5%	1.3%	.	11.1%	-3.0%
CCN(CC)c1ccc(NC(=S)NC(=O)c2ccco2)cc1	?	-21.2%	-15.1%	-2.4%	11.2µM*
CCOc1ccc(C(=O)NC2CCN(C(=S)Nc3ccccc3C)CC2)cc1	?	-17.5%	1.1%	-8.5%	.
CN(Cc1ccco1)C(=O)C(Cc1ccccc1)NS(=O)(=O)c1ccc2c(c1)CCC(=O)N2 (stereo not given)	-11.0%	-5.2%	3.8%	-1.8%	39.8µM*
O=C(NCc1ccco1)C1c2ccccc2Oc2ccccc21	-5.4%	-28.4%	-6.5%	-1.5%	39.8µM*
Cc1ccc(S(=O)(=O)N(CCC(=O)Nc2ccc(OC(F)(F)F)cc2)c2ccccc2)cc1	?	-28.2%	1.3%	1.1%	2.3%
FC(F)(F)c1cccc(NC(=S)Nc2ccc(Cl)cc2Cl)c1	-2.0%	-26.3%	-10.5%	0.4%	22.4µM*
Cc1cc(C)cc(OCC(O)Cn2nc(C)cc2C)c1 (stereo not given)	-21.4%	32.9%	-1.6%	12.3%	0.0%
Nc1ccc(C(=O)O)c(O)c1	1.2%	-24.8%	-18.1%	2.0%[18.4 µM]	3.55µM*!
O=C(Nc1ccc2ccccc2c1)c1onc2c1CCCC2	-6.4%	-41.1%	-5.4%	3.55µM*	-26.2%
N#C/C(=C\c1ccc(OC(=O)c2ccccn2)cc1)C(N)=O	-3.7%	-13.5%	?	-10.0%	39.8µM*
O=C(c1cnn2c(C(F)(F)F)cc(-c3cccs3)nc12)N1CCN(Cc2ccccc2)CC1	?	177.9%	1.1%	26.3%	-27.0%
CC1CCC(C(=O)c2c(O)c3ccccc3oc2=O)CC1 (stereo not given)	-12.7%	-44.6%	24.6%	-7.1%	8.8%
c1coc(CNCCc2c[nH]c3ccccc23)c1	0.0%	-18.5%	1.7%	-3.9%	?
